Results on one sequence are retold here after publication PMC7862700, “An all-to-all approach to the identification of sequence-specific readers for epigenetic DNA modifications on cytosine”.

Common to all, as to assay: DAPPL (digital affinity profiling via proximity ligation, sequencing); 10 mM Tris-HCl pH 7.5, 50 mM NaCl, 1 mM DTT, 4% glycerol, room temperature, 30 min; GST-TFs on glutathione beads, 16-mer random dsDNA library, 0.1% formaldehyde crosslink after washing; high values mean tight binding
One test has as its target T1, FLI1 (Homo sapiens, UniProt Q01543 1-452).
T1 sequence: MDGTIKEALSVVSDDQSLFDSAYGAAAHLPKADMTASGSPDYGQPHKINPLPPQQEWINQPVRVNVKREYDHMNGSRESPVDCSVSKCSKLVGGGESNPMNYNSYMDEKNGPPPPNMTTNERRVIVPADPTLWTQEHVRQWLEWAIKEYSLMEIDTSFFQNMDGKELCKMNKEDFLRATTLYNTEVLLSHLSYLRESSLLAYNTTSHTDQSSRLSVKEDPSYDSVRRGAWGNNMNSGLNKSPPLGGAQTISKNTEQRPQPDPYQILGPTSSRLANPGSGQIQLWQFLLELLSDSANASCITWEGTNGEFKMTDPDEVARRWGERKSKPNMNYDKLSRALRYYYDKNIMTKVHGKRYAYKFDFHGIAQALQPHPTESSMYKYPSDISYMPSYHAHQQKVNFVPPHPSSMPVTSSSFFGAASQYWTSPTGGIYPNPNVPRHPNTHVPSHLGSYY
The settings on record: protein: recombinant; tags: N-terminal GST; dsDNA, one strand shown. An outline of the steps:
(§1)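 Binding signal is given per hexamer as its read frequency for a factor divided by its frequency in the tag-only sample. GST-fused human transcription factors were expressed in yeast, captured on glutathione beads, barcoded with DNA and pooled with that sample, then incubated with 200 nmole of a 16-mer random double-stranded DNA library in Tris/NaCl/DTT/glycerol buffer for 30 min at room temperature. The pools were then washed, crosslinked, proximity-ligated, amplified by PCR and sequenced on an Illumina NextSeq500.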

The next test concerns the target T2, ELK1 (Homo sapiens, UniProt P19419 1-428).
T2 sequence: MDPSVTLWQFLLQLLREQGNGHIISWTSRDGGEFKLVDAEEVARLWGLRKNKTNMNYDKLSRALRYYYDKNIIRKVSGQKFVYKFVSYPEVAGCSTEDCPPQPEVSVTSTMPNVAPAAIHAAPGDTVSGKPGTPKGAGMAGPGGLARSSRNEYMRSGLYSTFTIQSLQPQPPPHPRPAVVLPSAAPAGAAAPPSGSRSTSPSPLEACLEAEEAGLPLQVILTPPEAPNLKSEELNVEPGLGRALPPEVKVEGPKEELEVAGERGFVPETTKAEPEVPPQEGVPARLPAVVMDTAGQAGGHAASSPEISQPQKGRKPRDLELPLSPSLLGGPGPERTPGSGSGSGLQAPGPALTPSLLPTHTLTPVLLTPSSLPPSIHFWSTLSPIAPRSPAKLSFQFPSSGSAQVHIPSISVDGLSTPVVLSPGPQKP
The note with it: protein: recombinant; tags: N-terminal GST; dsDNA, one strand shown. Summed up: as §1

The target of a further test is T3, GABPA (Homo sapiens, UniProt Q06546 1-454).
T3 sequence: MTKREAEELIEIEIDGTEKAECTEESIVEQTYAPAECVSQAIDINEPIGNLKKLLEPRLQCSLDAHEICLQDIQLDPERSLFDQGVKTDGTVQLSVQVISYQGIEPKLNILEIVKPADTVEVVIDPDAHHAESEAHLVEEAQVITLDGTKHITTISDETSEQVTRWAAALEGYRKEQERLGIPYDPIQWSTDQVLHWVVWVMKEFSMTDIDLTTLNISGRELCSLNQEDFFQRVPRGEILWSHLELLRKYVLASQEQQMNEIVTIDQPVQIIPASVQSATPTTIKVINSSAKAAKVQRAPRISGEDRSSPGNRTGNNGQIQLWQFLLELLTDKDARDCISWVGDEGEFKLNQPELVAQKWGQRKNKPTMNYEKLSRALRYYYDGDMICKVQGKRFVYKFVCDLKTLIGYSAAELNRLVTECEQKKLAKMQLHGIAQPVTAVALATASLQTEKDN
The settings on record: protein: recombinant; tags: N-terminal GST; dsDNA, one strand shown. An outline of the steps: as §1

The next test has as its target T4, ERG (Homo sapiens, UniProt P11308 1-479).
T4 sequence: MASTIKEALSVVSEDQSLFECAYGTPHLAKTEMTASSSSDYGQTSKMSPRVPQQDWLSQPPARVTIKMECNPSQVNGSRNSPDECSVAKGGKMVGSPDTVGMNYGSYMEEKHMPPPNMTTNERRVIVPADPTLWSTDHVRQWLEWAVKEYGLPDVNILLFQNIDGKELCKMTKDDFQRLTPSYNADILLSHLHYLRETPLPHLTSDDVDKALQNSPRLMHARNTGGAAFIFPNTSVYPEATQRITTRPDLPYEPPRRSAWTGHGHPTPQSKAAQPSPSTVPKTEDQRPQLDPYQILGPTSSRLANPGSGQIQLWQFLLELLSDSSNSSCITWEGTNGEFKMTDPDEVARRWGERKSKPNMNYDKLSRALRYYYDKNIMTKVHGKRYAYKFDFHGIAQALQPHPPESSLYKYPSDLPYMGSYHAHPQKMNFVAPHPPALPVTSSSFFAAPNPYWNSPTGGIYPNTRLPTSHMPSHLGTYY
The settings on record: protein: recombinant; tags: N-terminal GST; dsDNA, one strand shown. An outline of the steps:
as §1

A further test concerns the target ELF1 (Homo sapiens, UniProt P32519 1-619). The note with it: protein: recombinant; tags: N-terminal GST; dsDNA, one strand shown. Summed up:
as §1

A further test deals with T5, EHF (Homo sapiens, UniProt Q9NZC4 1-300).
T5 sequence: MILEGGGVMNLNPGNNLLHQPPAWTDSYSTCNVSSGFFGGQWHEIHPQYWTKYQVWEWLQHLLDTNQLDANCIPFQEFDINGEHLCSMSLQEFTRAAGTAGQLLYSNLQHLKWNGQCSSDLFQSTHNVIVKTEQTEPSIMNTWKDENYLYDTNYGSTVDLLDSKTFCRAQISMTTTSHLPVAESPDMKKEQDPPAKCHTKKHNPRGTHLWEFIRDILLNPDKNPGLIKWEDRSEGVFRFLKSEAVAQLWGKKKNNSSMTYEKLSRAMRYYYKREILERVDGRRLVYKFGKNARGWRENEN
The settings on record: protein: recombinant; tags: N-terminal GST; dsDNA, one strand shown. Summed up:
as §1

The target in another test is SPI1 (Homo sapiens, UniProt P17947 1-270). The settings on record: protein: recombinant; tags: N-terminal GST; dsDNA, one strand shown. An outline of the steps: as §1
A further test addresses SPIB (Homo sapiens, UniProt Q01892 1-262). The note with it: protein: recombinant; tags: N-terminal GST; dsDNA, one strand shown. Summed up: as §1
The next test concerns the target T6, ELK3 (Homo sapiens, UniProt P41970 1-407).
T6 sequence: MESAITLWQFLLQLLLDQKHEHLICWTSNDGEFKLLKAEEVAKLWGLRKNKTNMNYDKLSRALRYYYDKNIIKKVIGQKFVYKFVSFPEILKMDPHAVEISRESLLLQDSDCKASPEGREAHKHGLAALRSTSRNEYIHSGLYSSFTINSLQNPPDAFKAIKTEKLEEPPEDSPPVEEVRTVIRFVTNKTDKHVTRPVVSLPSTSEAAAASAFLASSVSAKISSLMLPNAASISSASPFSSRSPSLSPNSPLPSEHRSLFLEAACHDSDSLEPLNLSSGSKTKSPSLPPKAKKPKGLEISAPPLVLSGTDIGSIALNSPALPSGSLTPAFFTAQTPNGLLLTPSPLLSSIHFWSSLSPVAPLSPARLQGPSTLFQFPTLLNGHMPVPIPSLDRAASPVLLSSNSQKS
The note with it: protein: recombinant; tags: N-terminal GST; dsDNA, one strand shown. Summed up: as §1

The target in another test is T7, FEV (Homo sapiens, UniProt Q99581 1-238).
T7 sequence: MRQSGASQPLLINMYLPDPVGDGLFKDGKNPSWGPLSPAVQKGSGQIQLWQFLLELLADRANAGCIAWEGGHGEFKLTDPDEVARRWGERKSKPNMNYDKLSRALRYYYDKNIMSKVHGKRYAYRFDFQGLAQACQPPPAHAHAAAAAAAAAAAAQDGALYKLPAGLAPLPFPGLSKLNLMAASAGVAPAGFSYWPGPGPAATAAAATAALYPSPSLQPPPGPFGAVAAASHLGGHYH
The note with it: protein: recombinant; tags: N-terminal GST; dsDNA, one strand shown. An outline of the steps: as §1

Another test addresses ETV5 (Homo sapiens, UniProt P41161 1-510). The note with it: protein: recombinant; tags: N-terminal GST; dsDNA, one strand shown. Summed up:
as §1

The target in the next test is HSF1 (Homo sapiens, UniProt Q00613 1-529). The note with it: protein: recombinant; tags: N-terminal GST; chain copies: 3; dsDNA, one strand shown. An outline of the steps: as §1
The target of a further test is T8, SPIC (Homo sapiens, UniProt Q8N5J4 1-248).
T8 sequence: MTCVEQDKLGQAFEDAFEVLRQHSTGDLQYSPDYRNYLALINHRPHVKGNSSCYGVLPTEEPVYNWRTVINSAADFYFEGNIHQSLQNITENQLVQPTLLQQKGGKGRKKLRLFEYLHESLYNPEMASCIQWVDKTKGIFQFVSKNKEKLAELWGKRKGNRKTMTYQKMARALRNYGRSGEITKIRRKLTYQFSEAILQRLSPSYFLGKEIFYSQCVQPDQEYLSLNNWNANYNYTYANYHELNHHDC
The settings on record: protein: recombinant; tags: N-terminal GST; dsDNA, one strand shown. An outline of the steps: as §1

The target of a further test is ELF4 (Homo sapiens, UniProt Q99607 1-663). The settings on record: protein: recombinant; tags: N-terminal GST; dsDNA, one strand shown. An outline of the steps: as §1
The next test concerns the target T9, ELK4 (Homo sapiens, UniProt P28324-2 1-405).
T9 sequence: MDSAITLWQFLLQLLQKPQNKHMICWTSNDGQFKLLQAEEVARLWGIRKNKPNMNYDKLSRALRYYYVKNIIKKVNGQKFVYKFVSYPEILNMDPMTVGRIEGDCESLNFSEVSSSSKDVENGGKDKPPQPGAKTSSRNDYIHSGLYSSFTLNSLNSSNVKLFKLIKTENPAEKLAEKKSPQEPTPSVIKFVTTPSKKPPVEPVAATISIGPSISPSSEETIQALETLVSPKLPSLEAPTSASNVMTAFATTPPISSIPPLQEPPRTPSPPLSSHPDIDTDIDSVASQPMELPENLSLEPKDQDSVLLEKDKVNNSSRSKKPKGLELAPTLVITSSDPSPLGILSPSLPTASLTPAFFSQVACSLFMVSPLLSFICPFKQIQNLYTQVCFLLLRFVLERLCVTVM
The note with it: protein: recombinant; tags: N-terminal GST; dsDNA, one strand shown. Summed up: as §1

A further test deals with T10, ETV2 (Homo sapiens, UniProt O00321 1-342).
T10 sequence: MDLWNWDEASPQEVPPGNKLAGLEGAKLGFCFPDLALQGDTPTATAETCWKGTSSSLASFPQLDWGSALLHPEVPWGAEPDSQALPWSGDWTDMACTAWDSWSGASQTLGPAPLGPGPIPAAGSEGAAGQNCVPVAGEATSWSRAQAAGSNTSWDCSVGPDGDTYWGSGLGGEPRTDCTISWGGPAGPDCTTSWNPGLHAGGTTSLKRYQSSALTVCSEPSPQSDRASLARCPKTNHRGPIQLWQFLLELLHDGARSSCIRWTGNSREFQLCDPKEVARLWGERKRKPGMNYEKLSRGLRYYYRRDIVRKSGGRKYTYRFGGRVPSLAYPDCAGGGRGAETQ
The note with it: protein: recombinant; tags: N-terminal GST; dsDNA, one strand shown. An outline of the steps: as §1

The target in a further test is T11, ELF3 (Homo sapiens, UniProt P78545 1-371).
T11 sequence: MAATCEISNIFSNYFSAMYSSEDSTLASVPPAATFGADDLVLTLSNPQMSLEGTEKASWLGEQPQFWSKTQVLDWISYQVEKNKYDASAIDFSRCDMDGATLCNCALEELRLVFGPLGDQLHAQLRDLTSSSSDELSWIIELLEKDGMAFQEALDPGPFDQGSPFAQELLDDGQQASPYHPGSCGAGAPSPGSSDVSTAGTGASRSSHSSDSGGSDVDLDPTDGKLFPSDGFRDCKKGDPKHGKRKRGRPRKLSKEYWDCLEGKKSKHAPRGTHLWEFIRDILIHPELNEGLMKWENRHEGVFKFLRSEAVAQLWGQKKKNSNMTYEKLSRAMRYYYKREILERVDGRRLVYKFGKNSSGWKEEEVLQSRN
The settings on record: protein: recombinant; tags: N-terminal GST; dsDNA, one strand shown. An outline of the steps:
as §1

The next test concerns the target CRX (Homo sapiens, UniProt O43186 1-299). The note with it: protein: recombinant; tags: N-terminal GST; dsDNA, one strand shown. Summed up: as §1
For another test, the target named is ETV1 (Homo sapiens, UniProt P50549 1-477). The note with it: protein: recombinant; tags: N-terminal GST; dsDNA, one strand shown. An outline of the steps:
as §1

Sequence of ELF4 (Q99607 whole entry): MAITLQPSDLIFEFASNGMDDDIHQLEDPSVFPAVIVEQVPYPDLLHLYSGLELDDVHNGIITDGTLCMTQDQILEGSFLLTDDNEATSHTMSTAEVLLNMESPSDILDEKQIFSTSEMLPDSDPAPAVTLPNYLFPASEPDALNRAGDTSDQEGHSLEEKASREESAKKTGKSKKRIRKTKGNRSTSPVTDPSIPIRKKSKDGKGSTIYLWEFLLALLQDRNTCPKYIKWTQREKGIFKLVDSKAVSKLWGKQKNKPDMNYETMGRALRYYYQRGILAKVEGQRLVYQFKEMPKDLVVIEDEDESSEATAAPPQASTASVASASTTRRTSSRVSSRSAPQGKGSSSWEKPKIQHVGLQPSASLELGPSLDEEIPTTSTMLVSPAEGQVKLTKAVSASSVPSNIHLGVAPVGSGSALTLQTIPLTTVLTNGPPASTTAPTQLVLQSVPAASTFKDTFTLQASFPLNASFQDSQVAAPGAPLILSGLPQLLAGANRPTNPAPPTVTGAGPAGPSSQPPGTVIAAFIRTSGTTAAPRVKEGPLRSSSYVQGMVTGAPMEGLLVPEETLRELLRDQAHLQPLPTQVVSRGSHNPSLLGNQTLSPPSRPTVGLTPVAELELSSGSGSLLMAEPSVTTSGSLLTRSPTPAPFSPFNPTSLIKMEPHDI
Sequence of SPIB (Q01892 whole entry): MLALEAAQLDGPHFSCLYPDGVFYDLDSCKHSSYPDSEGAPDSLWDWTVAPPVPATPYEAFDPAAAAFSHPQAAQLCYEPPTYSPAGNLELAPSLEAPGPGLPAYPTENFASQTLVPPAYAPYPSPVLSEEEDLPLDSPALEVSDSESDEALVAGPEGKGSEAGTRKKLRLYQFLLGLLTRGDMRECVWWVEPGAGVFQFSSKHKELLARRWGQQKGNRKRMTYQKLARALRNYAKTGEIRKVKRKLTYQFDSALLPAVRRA
Sequence of ELF1 (P32519 whole entry): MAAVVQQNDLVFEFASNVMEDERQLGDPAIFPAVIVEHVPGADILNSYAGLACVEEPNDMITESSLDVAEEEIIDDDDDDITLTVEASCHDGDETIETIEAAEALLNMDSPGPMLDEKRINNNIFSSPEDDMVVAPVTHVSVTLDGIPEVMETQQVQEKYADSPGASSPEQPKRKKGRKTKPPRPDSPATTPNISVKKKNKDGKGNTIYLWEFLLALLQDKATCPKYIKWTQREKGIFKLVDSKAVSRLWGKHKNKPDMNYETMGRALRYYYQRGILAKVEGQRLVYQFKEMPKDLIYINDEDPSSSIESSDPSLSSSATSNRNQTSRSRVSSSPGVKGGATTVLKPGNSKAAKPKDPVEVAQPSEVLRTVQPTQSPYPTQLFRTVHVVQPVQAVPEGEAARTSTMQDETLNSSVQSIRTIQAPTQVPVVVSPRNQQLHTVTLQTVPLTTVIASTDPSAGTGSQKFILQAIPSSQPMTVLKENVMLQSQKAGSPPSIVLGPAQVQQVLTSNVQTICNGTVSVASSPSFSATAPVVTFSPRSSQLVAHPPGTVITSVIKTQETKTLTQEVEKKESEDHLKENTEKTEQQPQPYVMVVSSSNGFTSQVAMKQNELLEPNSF
Sequence of HSF1 (Q00613 whole entry): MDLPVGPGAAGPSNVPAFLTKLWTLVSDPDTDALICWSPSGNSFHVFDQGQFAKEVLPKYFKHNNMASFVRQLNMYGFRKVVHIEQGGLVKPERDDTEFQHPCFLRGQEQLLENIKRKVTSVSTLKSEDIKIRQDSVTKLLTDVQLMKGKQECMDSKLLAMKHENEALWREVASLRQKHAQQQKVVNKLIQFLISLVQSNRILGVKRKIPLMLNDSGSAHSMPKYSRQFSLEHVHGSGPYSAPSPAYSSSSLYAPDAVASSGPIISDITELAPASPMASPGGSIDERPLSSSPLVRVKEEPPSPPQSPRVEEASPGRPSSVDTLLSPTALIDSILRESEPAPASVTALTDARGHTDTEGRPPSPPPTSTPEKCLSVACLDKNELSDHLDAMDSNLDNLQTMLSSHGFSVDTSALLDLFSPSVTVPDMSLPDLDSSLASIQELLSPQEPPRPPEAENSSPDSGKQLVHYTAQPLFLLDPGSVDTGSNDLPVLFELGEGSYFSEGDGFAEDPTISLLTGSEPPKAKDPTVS
Sequence of ETV1 (P50549 whole entry): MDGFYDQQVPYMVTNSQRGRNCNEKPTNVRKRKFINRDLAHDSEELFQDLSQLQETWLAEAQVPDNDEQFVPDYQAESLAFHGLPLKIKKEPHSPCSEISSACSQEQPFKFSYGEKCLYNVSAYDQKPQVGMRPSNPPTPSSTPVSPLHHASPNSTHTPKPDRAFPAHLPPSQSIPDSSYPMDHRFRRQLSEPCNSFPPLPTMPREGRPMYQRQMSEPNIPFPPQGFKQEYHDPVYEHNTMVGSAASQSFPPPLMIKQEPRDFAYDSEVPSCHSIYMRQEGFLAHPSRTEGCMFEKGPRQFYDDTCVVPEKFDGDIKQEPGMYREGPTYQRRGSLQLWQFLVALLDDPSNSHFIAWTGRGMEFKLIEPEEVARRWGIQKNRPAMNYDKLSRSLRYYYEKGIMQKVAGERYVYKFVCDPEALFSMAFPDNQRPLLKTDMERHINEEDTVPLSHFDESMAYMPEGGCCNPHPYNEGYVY
Sequence of ETV5 (P41161 whole entry): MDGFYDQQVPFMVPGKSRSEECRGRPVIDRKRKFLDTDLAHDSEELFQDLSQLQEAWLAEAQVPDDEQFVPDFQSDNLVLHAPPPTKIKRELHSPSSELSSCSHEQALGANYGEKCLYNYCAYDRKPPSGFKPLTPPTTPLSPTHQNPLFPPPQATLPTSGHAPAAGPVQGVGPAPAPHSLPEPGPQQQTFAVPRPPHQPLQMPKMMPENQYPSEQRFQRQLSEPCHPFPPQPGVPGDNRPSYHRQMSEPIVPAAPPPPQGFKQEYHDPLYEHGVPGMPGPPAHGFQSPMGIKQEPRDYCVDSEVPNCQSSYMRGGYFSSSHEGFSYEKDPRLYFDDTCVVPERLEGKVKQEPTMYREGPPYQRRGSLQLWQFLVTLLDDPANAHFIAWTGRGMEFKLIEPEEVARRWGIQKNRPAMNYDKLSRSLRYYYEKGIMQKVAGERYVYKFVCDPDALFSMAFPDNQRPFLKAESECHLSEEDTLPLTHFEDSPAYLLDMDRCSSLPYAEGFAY
Sequence of CRX (O43186 whole entry): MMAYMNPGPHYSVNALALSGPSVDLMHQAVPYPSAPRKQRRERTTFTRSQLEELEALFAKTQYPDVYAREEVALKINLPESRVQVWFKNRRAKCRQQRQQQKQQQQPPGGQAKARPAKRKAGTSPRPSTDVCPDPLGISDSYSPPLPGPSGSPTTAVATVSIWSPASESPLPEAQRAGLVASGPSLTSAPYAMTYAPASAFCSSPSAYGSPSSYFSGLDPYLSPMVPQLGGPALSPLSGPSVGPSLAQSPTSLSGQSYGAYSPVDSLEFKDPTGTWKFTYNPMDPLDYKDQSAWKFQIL

Consider CCGCTA, for which the binding signal with FLI1 was 1.45 fold enrichment (6-mer frequency, TF over GST control); with ELK1 it was 1.37 fold enrichment (6-mer frequency, TF over GST control); with GABPA, 1.2 fold enrichment (6-mer frequency, TF over GST control); with ERG, 1.37 fold enrichment (6-mer frequency, TF over GST control); with ELF1, 1.27 fold enrichment (6-mer frequency, TF over GST control); with EHF, 1.41 fold enrichment (6-mer frequency, TF over GST control). The binding signal with SPI1 was 1.51 fold enrichment (6-mer frequency, TF over GST control); with SPIB it was 1.46 fold enrichment (6-mer frequency, TF over GST control); with ELK3, 1.37 fold enrichment (6-mer frequency, TF over GST control); with FEV, 1.33 fold enrichment (6-mer frequency, TF over GST control); in the test with ETV5, 1.23 fold enrichment (6-mer frequency, TF over GST control); with HSF1, 1.17 fold enrichment (6-mer frequency, TF over GST control). Besides, the binding signal was 1.44 fold enrichment (6-mer frequency, TF over GST control) in the test with SPIC; 1.33 fold enrichment (6-mer frequency, TF over GST control) with ELF4; 1.3 fold enrichment (6-mer frequency, TF over GST control) in the test with ELK4; 1.37 fold enrichment (6-mer frequency, TF over GST control) with ETV2; 1.38 fold enrichment (6-mer frequency, TF over GST control) with ELF3; 1.28 fold enrichment (6-mer frequency, TF over GST control) with CRX. In addition, the binding signal in the test with ETV1 was 1.36 fold enrichment (6-mer frequency, TF over GST control).
